Here are results for five compounds from PubChem BioAssay (EPA / NIEHS).

“And” between values parts separate entries of the source, which are not always exact repeats. Identical values can stand only once. More than one record can exist for a structure, and the calls need not agree. The source made the active and inactive calls. Rule for the calls: active = hit-call score of the fitted dose curve at least 0.9, where 1 is the maximum; inactive = score below 0.9.

A short description of experiment [1]: IUF_NPC2c_oligodendrocyte_migration_120hr: Leibniz Research Institute for Environmental Medicine (IUF) 120-hour Neural Progenitor Cell Migration Assay for Oligodendrocyte Migration (NPC2c) (AID 2284297).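 Note: O4-positive oligodendrocyte migration distance divided by radial glia migration distance.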 In outline: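 hNPC spheres (GW 16-19 cortex), PDL/laminin, DMEM/F12 3:1 + 1% N2, 37C. Dosing day 0–5, half feed day 3, DMSO ≤0.1%. Fixed 120 h; O4 ICC + Hoechst, HCI. Readout: mean oligodendrocyte distance from sphere edge / radial glia distance.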

Experiment [2] is described as follows: IUF_NPC2a_radial_glia_migration_120hr: Leibniz Research Institute for Environmental Medicine (IUF) 120-hour Neural Progenitor Cell Migration Assay for Radial Glia Migration (NPC2a) (AID 2284298). In outline:
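Hoechst-stained nuclei imaged at 120 h; algorithm maps sphere core by densest nuclei, sets migration edge at density threshold, gives radial glia migration distance (um) per well vs DMSO. hNPC spheres (0.3 mm), PDL/laminin, DMEM/F12 3:1 + 1% N2.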

Experiment [3] can be described thus: IUF_NPC2a_radial_glia_migration_72hr: Leibniz Research Institute for Environmental Medicine (IUF) 72-hour Neural Progenitor Cell Migration Assay for Radial Glia Migration (NPC2a) (AID 2284299). An outline of the steps: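 Readout: mean of four manual brightfield measurements of radial glia migration distance (um) at 72 h. hNPC spheres (0.3 mm) exposed to 7 compound concentrations plus solvent control on PDL/laminin, 37C, 5% CO2; activity fitted relative to DMSO.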

A short description of experiment [4]: IUF_NPC2b_neuronal_migration_120hr: Leibniz Research Institute for Environmental Medicine (IUF) 120-hour Neural Progenitor Cell Migration Assay for Neuron Migration (NPC2b) (AID 2284300). An outline of the steps: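 hNPC spheres, PDL/laminin, DMEM:F12 3:1 + 1% N2, 37C/5% CO2; 7 concentrations + solvent control (DMSO ≤0.1%), 5 d exposure, half-feed day 3. Fix 120 h, TUBB3 ICC, HCI: mean neuron migration distance ÷ glia distance.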

Experiment [5] in a line: IUF_NPC3_neuronal_differentiation_120hr: Leibniz Research Institute for Environmental Medicine (IUF) 120-hour Neuronal Differentiation Assay (NPC3) (AID 2284301). An outline of the steps:
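Neuronal differentiation of primary human neural progenitors measured by high-content imaging: percent TUBB3+ of Hoechst+ nuclei within migrated area at 120 h, seven-point serial dilution plus solvent control, gain or loss relative to DMSO.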

Experiment [6] is described as follows: IUF_NPC4_neurite_length_120hr: Leibniz Research Institute for Environmental Medicine (IUF) 120-hour Neuronal Morphology Assay for Neurite Length (NPC4) (AID 2284302). In outline: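 Neurons from differentiating human fetal neural progenitor spheres are scored for average neurite length after five days of compound exposure. Fitting uses DMSO as negative control.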

Read-out in experiment [7]: Plasminogen activator inhibitor-1 (PAI1), SERPINE1 (gene 5054)
The experiment can be described thus: BSK_CASM3C_PAI1: BioMAP Diversity Plus: CASM3C Assay for Plasminogen activator inhibitor-1 (PAI1) Biomarker Activity (AID 2284284).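 Note: PAI-1 protein level measured by ELISA 24 h after dosing.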 Conditions: primary human coronary artery smooth muscle cells.

Read-out in experiment [8]: Monocyte Chemoattractant Protein-1 (MCP1), CCL2 (gene 6347)
The experiment can be described thus: BSK_hDFCGF_MCP1: BioMAP Diversity Plus: hDFCGF Assay for Monocyte Chemoattractant Protein-1 (MCP1) Biomarker Activity (AID 2284285). Conditions: primary human foreskin fibroblasts. An outline of the steps: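 MCP-1 ELISA readout was taken 24 hours after dosing primary human dermal fibroblasts in the hDFCGF system, with DMSO as baseline. Parallel sulforhodamine B staining of total protein tracked overt cytotoxicity.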

Read-out in experiment [9]: Vascular cell adhesion molecule 1 (VCAM1), VCAM1 (gene 7412)
Nature of the experiment: BSK_IMphg_VCAM1: BioMAP Diversity Plus: IMphg Assay for Vascular cell adhesion molecule 1 (VCAM1) Biomarker Activity (AID 2284286). Conditions: primary human endothelial cells with macrophages. In outline: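 ELISA read-out of VCAM-1 on venular endothelial cell/macrophage co-cultures at 24 h post-treatment, with DMSO as baseline and positive-direction fitting. Parallel sulforhodamine B total-protein staining (560 nm) served as the overt cytotoxicity measure.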

Read-out in experiment [10]: Intercellular Adhesion Molecule 1 (ICAM1), ICAM1 (gene 3383)
Nature of the experiment: BSK_hDFCGF_ICAM1: BioMAP Diversity Plus: hDFCGF Assay for Intercellular Adhesion Molecule 1 (ICAM1) Biomarker Activity (AID 2284287). To be noted: primary human foreskin fibroblasts. An outline of the steps:
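ICAM-1 ELISA readout 24 h after dosing, DMSO as baseline, in human dermal foreskin fibroblast cultures. Cytotoxicity checked in parallel wells by SRB staining (0.1% SRB, 10% TCA fixation, 560 nm).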

Read-out in experiment [11]: CD40, CD40 (gene 958)
The experiment can be described thus: BSK_IMphg_CD40: BioMAP Diversity Plus: IMphg Assay for CD40 Biomarker Activity (AID 2284288). Conditions: primary human endothelial cells with macrophages. An outline of the steps: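 ELISA read-out of cell-surface CD40 at 24 h in human venular endothelial cell/macrophage co-cultures. Activity fitted in the positive direction against DMSO; parallel SRB staining (560 nm) gauges overt cytotoxicity.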

Read-out in experiment [12]: TIMP metallopeptidase inhibitor 2 (TIMP2), TIMP2 (gene 7077)
The experiment can be described thus: BSK_hDFCGF_TIMP2: BioMAP Diversity Plus: hDFCGF Assay for TIMP metallopeptidase inhibitor 2 (TIMP2) Biomarker Activity (AID 2284289). Conditions: primary human foreskin fibroblasts. An outline of the steps: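 Primary human foreskin fibroblasts in the hDFCGF system, dosed for 24 h; TIMP-2 level measured by ELISA, fitted in the positive direction against DMSO; cytotoxicity checked in parallel by sulforhodamine B total protein staining.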

Read-out in experiment [13]: Interleukin-1 alpha (IL1a), IL1A (gene 3552)
Nature of the experiment: BSK_IMphg_IL1a: BioMAP Diversity Plus: IMphg Assay for Interleukin-1 alpha (IL1a) Biomarker Activity (AID 2284290). To be noted: primary human endothelial cells with macrophages. An outline of the steps: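 IL-1α is quantified by ELISA at 24 h in the endothelial/macrophage IMphg co-culture, with gain of signal fitted relative to DMSO. Parallel SRB total-protein staining flags overt toxicity.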

Read-out in experiment [14]: E-selectin (Homo sapiens) (UniProt P16581)
Nature of the experiment: BSK_IMphg_ESelectin: BioMAP Diversity Plus: IMphg Assay for Eselectin Biomarker Activity (AID 2284291). Conditions: primary human endothelial cells with macrophages. In outline:
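Analysed against DMSO baseline in the positive fitting direction, this endpoint is an ELISA read of E-selectin. It comes from human venular endothelial cells co-cultured with macrophages, sampled 24 h post-dose.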

The nature of experiment [15]: BSK_IMphg_SRB: Viability Assessment in the BioMAP Diversity Plus: IMphg Assay (AID 2284292).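 Note: measured one day after compound addition.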 Conditions: primary human endothelial cells with macrophages. An outline of the steps: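 SRB viability endpoint: cultures of human endothelial cells plus macrophages fixed with 10% TCA, stained with 0.1% SRB, read at 560 nm 24 h post-dosing. Only gain-of-signal fitted, relative to DMSO.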

Read-out in experiment [16]: Macrophage colony-stimulating factor (MCSF), CSF1 (gene 1435)
Nature of the experiment: BSK_IMphg_MCSF: BioMAP Diversity Plus: IMphg Assay for Macrophage colony-stimulating factor (MCSF) Biomarker Activity (AID 2284293). Conditions: primary human endothelial cells with macrophages. In outline:
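M-CSF was measured by ELISA in human venular endothelial cell/macrophage co-cultures dosed for 24 hours. Sulforhodamine B staining of parallel cultures assessed cytotoxicity; data fitted against DMSO baseline.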

Read-out in experiment [17]: Interleukin-10 (IL10), IL10 (gene 3586)
The experiment can be described thus: BSK_IMphg_IL10: BioMAP Diversity Plus: IMphg Assay for Interleukin-10 (IL10) Biomarker Activity (AID 2284294). To be noted: primary human endothelial cells with macrophages. An outline of the steps:
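IL-10 read by ELISA after 24 h chemical exposure of primary human venular endothelial cell/macrophage cocultures, with DMSO as baseline. Parallel SRB staining (560 nm) gauged overt cytotoxicity.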

The nature of experiment [18]: BSK_IMphg_SRB.Mphg: Macrophage Viability Assessment in the BioMAP Diversity Plus: IMphg Assay (AID 2284295). To be noted: primary human endothelial cells with macrophages. In outline:
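Cytotoxicity read-out: parallel cultures fixed with 10% TCA, stained with 0.1% sulforhodamine B, read at 560 nm. System combines venular endothelium and macrophages; sampled 24 h post-dosing, fitted positively relative to DMSO control.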

Read-out in experiment [19]: Thrombomodulin, THBD (gene 7056)
The experiment can be described thus: BSK_LPS_Thrombomodulin: BioMAP Diversity Plus: LPS Assay for Thrombomodulin Biomarker Activity (AID 2284296). To be noted: primary human HUVEC with PBMC. In outline:
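Thrombomodulin on the surface of LPS-activated endothelial/PBMC co-cultures was quantified by ELISA at 24 hours post-dosing, with DMSO as baseline. Parallel SRB total-protein staining flagged overt cytotoxicity.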

Read-out in experiment [20]: CD69, CD69 (gene 969)
The experiment can be described thus: BSK_LPS_CD69: BioMAP Diversity Plus: LPS Assay for CD69 Biomarker Activity (AID 2284303). To be noted: primary human HUVEC with PBMC. An outline of the steps: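 CD69 surface levels were read by ELISA after 24 h chemical treatment of an LPS-stimulated HUVEC plus PBMC co-culture; positive-direction fit against DMSO vehicle.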

As usually defined, the AC50 is the concentration at which the activity in the assay is half-maximal.

E-selectin (Homo sapiens), sequence (P16581 whole entry, looked up): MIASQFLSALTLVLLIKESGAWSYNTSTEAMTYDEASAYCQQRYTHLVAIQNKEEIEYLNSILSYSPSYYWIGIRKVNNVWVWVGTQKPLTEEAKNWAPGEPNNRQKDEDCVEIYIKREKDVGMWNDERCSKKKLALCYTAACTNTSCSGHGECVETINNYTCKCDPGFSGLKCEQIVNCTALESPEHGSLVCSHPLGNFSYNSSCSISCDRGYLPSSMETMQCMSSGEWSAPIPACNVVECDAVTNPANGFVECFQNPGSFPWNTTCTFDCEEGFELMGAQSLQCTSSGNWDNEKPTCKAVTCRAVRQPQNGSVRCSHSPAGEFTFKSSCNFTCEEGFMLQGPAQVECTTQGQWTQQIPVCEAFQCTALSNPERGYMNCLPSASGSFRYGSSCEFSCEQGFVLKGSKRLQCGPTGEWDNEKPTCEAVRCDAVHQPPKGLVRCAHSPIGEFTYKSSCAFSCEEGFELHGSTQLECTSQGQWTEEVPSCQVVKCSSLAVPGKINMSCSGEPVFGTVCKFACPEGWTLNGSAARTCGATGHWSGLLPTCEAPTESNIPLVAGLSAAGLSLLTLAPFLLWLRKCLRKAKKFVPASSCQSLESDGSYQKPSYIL

As for `CN1CCC[C@H]1c1cccnc1`, the outcome in [1], in experiment [2], in experiment [3], in experiment [4], in [5] and in experiment [6] was inactive.

For `OCCC(F)(F)C(F)(F)C(F)(F)C(F)(F)C(F)(F)C(F)(F)C(F)(F)C(F)(F)F`, the AC50 in experiment [7] was 44.5 µM (active) and 41 µM (active); in experiment [8], 17.1 µM (active) and 11.3 µM (active); in [9] it was 45.5 µM (active) and 44.5 µM (active); in experiment [10] it was 18.1 µM (active) and 18.3 µM (active); in experiment [11] it was 46.1 µM (active) and 45.6 µM (active); in [12], 5.95 µM (active) and 16.2 µM (active). The AC50 in experiment [13] is 39.6 µM (active); in experiment [14], 47.2 µM (active) and 49.9 µM (active); in experiment [15], 50.5 µM (active) and 49.1 µM (active); in experiment [16], 30 µM (active); in experiment [17] it was 39 µM (active) and 32.8 µM (active); in experiment [18] it was 46.7 µM (active) and 47.4 µM (active). Also, the AC50 was 347 nM (active) in experiment [19]; 30 µM (active) and 2.1 µM (active) in [20]. The outcome in [13], in experiment [16] and in experiment [19] was inactive.

For the compound `CC1=C(/C=C/C(C)=C/C=C/C(C)=C/C(=O)O)C(C)(C)CCC1`, the result in experiment [1], in experiment [3], in experiment [4], in experiment [5] and in [6] was inactive. In addition, the AC50 in [2] is 1.74 µM (active).

For the compound `NCC(F)(F)C(F)(F)C(F)(F)C(F)(F)C(F)(F)C(F)(F)C(F)(F)F`, the result in [7], in experiment [8], in [9], in [10], in [11] and in experiment [12] was inactive. Moreover, the outcome in [13], in experiment [14], in [15], in [16], in experiment [17] and in [18] was inactive. Moreover, the outcome in experiment [19] and in [20] was inactive. The values for the AC50 in experiment [11] and in [18] were 24 µM (active) and 220 nM (active), respectively.

As to `FC(F)(I)C(F)(F)C(F)(F)C(F)(F)C(F)(F)C(F)(F)I`, the AC50 in [8] was 5.13 µM (active) [middle of 5 runs]; in experiment [9], 43.1 µM (active) [middle of 5 runs]; in experiment [10], 5.98 µM (active) [middle of 5 runs]; in experiment [12], 5.93 µM (active) and 5.41 µM (active) and 5.49 µM (active); in [13], 30 µM (active) and 22.7 µM (active) and 39.1 µM (active); in experiment [14], 46.1 µM (active) [middle of 5 runs]. For the same compound, the concentration at half-maximal activity (AC50) in [15] is 43.5 µM (active) [middle of 5 runs]; in experiment [16], 44.4 µM (active) [middle of 5 runs]; in experiment [17], 33.9 µM (active) [middle of 5 runs]; in experiment [18], 12.6 µM (active) [middle of 5 runs]; in [19] it was 14.6 µM (active) and 23.5 µM (active); in experiment [20] it was 4.49 µM (active) and 40.5 µM (active) and 53.2 µM (active). For the same compound, the outcome in experiment [11], in experiment [12], in [13], in experiment [19] and in [20] was inactive.
